Source: ChEMBL document CHEMBL4513216, “Probing the Open Global Health Chemical Diversity Library for Multistage-Active Starting Points for Next-Generation Antimalarials” (ACS Infect Dis, 2020)
In all, about 69,000 compounds went through this assay and about 8,600 (12%) showed an effect of 50% or more. The entries come from a sample that favours strong results as a whole.

These compounds were tested on Plasmodium berghei (assay: Screen against P. berghei liver stage (PbLuc), transformed with Luciferase, at 10uM). Conditions: tested at 10 uM.
Type: functional, HepG2

| Structure (SMILES) | INHIBITION [%] |
| --- | --- |
| Cc1nn(C)c(Cl)c1CNCc1cccnc1N1CCN(C)CC1 | 13.4 |
| O=C([C@H]1C[C@H]2OCC[C@H]2N(Cc2ccccc2F)C1)N1CCCCO1 | 59 |
| CC(C)(C)n1cc(CNC2CCN(C(=O)c3ccoc3)CC2)cn1 | 1.75 |
| O=C(Nc1ccccc1)c1cccc(S(=O)(=O)NC[C@@H]2C[C@H](F)CN2)c1 | 60.2 |
| COc1cc(NCc2ccccc2-n2cncn2)nc(N)n1 | -2.43 |
| Cn1nc(Br)c2c(NCCN)ncnc21 | 15.7 |
| COCCC(=O)N1CC2(CCN(Cc3ccccc3Cl)CC2)C1 | 69.5 |
| c1coc(CN2C[C@@H]3CN(Cc4ccoc4)CCO[C@@H]3C2)c1 | 24.6 |
| CCCC(=O)N1CCC([C@@H]2C[C@H](C(F)(F)F)n3nc(C)cc3N2)CC1 | -29.8 |
| CCc1cc(N[C@@H](CO)C(N)=O)n2nc(C)c(C)c2n1 | 54.4 |
| Cc1cccc(C(=O)N2CC[C@@H]3[C@H]2CCC(=O)N3c2ccccc2)n1 | 65.7 |
| CCCc1[nH]n(C)c(=N)c1-c1ccc2c(c1)OCO2 | 27.6 |
| O=C(NCCc1cccs1)[C@H]1CO[C@H]2CCNC[C@H]2C1 | 39.8 |
| c1cc(-c2ccc3c(c2)C2(CC3)CCN(c3nncs3)CC2)ccn1 | 15.4 |
| COc1ccccc1-c1nnc2n1N=C(N)C(C#N)S2 (configuration not stated) | 34.3 |
| CCc1nc(CN2CCCN(C(=O)c3ccnc(C)n3)CC2)cs1 | 25.5 |

| Structure (SMILES) | INHIBITION [%] |
| --- | --- |
| Cc1cc(CN2CCCC(Cn3cncn3)C2)no1 (configuration not stated) | 3.73 |
| Cc1ccc(OCCN(C)Cc2cscn2)cc1 | -23.8 |
| CNS(=O)(=O)c1cccc(CNC(=O)c2cc(C)no2)c1 | -4.16 |
| CC(=O)N1CCCc2sc(C(=O)Nc3ccc(C)nc3)nc21 | 34.6 |
| Cc1cc(N2CCC(n3cc(CCCO)nn3)CC2)ccn1 | 41 |
| CN1C(=O)CC2(CCN(S(=O)(=O)C3CC3)CC2)c2ccccc21 | 55.6 |
| CC(C)(C)Cc1nnc(NCc2ccsc2)o1 | 53.4 |
| CC(C)C(CNC(=O)NCc1cc[nH]n1)N1CCOCC1 (configuration not stated) | -1.6 |
| Cc1ccc(CN(C)Cc2cnc(N3CCOCC3)s2)o1 | 35.8 |
| O=C(CCn1nc(C(F)(F)F)c(Br)c1C1CC1)NN1CCOCC1 | -25.5 |
| Nc1nccnc1C1CN(C(=O)COc2cccnc2)CCO1 (configuration not stated) | -50.3 |
| CCOc1ncccc1NC(=O)NC1CCCN(c2ncccn2)C1 (configuration not stated) | 30.8 |
| CC(C)(C(=O)NCC(=O)N1CCCC1)c1ccccc1F | -36.4 |
| O=C(N[C@H]1CCCC[C@@H]1O)c1cccc(-c2nc3ccccc3[nH]2)c1 | -13.2 |
| Cc1ccc(C(=O)N2CCc3c(CNS(C)(=O)=O)cncc3C2)o1 | -3.83 |
| NC(=O)C1CCN(C(=O)NC(Cc2ccccc2)C(F)(F)F)CC1 (configuration not stated) | -82.2 |
